Reference: the supplement of paper PMC11732987, “Enantioselective OTUD7B fragment discovery through chemoproteomics screening and high-throughput optimisation” (Communications Chemistry, 2025)

Assays:
Assay in all cases: log2 ratio of Biotin-Ahx-Ub-VS probe labelling (fragment/DMSO); higher = less target engagement (more negative = stronger competition), active = hit call of the paper (q ≤ 0.05, log2 ratio ≤ -1)
Settings in all cases: compound concentration: 200 uM; treatment time: 3 h
[1] = molecular target: T1, USP42 (UniProt Q9H9J4)
T1 sequence (whole entry): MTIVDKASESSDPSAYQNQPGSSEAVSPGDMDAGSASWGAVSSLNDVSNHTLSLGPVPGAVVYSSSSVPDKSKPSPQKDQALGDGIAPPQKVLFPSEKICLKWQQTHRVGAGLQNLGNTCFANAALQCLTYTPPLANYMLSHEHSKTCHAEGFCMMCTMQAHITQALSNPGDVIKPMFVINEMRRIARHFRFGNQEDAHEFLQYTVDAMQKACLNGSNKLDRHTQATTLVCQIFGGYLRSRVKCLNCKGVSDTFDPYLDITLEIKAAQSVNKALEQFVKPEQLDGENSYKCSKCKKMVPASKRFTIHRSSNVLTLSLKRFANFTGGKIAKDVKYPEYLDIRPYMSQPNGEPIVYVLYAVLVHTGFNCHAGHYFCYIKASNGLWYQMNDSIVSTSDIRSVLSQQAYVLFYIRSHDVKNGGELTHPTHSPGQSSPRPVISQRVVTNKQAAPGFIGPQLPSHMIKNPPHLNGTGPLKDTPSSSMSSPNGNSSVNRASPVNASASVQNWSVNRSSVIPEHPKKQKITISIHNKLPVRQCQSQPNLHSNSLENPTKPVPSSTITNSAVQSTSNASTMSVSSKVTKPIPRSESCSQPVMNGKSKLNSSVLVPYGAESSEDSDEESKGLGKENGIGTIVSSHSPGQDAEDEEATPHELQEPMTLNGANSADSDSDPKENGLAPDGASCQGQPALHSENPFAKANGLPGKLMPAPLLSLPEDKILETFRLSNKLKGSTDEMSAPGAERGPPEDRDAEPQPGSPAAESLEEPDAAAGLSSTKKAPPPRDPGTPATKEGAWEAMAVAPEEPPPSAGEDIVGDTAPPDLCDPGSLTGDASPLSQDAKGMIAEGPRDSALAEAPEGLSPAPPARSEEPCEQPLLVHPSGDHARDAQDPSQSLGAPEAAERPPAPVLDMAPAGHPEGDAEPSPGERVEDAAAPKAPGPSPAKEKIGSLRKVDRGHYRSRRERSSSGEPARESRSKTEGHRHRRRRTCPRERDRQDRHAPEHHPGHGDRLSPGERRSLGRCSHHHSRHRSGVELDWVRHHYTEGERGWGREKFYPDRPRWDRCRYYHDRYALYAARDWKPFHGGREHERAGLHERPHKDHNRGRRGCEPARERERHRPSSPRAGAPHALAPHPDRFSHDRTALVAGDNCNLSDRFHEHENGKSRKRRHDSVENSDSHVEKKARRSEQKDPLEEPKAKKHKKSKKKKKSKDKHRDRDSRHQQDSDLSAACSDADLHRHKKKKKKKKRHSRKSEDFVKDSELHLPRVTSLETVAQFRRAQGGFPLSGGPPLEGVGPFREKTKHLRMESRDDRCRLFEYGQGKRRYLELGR
Outline: (§1)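 Fragment (200 µM) or vehicle was incubated for 3 h with triplicate HEK293T lysate samples of 495 µg, which were then treated with Biotin-Ahx-Ub-VS at 0.5 µM final for 1 h. Labelled DUBs were enriched on NeutrAvidin, digested with LysC and trypsin, and analysed by diaPASEF LC-MS/MS. Values are average log2 fragment/vehicle ratios from an unpaired t-test on global-median-normalised Spectronaut label-free quantities, using proteins with ≥2 unique peptides.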

[2] = molecular target: USP46 (UniProt P62068)
Outline: as §1

[3] = molecular target: T2, USP47 (UniProt Q96K76)
T2 sequence (whole entry): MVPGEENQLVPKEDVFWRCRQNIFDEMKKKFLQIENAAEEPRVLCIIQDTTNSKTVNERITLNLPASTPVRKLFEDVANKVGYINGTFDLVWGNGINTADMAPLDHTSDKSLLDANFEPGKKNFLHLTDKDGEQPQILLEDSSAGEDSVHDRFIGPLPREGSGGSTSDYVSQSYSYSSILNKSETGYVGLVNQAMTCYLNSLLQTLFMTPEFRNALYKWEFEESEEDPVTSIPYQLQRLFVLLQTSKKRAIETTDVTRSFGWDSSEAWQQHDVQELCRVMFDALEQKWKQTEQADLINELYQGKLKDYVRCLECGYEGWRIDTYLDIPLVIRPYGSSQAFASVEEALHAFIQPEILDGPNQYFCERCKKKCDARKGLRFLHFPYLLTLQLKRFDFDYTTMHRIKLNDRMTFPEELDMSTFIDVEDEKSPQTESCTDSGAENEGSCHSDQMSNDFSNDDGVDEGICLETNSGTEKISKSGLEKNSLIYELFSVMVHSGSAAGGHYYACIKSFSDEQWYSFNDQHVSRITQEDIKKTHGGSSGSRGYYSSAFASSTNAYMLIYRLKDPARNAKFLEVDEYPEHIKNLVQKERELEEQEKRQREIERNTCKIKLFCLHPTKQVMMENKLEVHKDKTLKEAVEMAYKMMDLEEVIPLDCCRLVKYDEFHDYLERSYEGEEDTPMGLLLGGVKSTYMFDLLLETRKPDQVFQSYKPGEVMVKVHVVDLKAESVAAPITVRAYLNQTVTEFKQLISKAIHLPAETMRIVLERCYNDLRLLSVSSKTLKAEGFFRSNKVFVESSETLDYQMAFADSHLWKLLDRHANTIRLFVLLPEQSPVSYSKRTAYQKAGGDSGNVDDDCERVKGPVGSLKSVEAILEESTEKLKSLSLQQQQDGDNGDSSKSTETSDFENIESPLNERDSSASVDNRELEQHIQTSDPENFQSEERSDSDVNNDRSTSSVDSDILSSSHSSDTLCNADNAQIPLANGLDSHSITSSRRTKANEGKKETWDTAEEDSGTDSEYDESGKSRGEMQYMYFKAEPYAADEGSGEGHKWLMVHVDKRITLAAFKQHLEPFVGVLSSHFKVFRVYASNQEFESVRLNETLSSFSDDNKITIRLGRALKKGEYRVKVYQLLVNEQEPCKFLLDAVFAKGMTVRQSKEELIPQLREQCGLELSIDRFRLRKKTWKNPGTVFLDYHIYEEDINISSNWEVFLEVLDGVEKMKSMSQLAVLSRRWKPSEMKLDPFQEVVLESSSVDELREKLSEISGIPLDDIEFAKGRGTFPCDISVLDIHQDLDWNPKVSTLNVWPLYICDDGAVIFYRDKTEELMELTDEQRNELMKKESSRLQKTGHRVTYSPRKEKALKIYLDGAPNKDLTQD
Outline: as §1

[4] = molecular target: T3, USP48 (UniProt Q86UV5)
T3 sequence (whole entry): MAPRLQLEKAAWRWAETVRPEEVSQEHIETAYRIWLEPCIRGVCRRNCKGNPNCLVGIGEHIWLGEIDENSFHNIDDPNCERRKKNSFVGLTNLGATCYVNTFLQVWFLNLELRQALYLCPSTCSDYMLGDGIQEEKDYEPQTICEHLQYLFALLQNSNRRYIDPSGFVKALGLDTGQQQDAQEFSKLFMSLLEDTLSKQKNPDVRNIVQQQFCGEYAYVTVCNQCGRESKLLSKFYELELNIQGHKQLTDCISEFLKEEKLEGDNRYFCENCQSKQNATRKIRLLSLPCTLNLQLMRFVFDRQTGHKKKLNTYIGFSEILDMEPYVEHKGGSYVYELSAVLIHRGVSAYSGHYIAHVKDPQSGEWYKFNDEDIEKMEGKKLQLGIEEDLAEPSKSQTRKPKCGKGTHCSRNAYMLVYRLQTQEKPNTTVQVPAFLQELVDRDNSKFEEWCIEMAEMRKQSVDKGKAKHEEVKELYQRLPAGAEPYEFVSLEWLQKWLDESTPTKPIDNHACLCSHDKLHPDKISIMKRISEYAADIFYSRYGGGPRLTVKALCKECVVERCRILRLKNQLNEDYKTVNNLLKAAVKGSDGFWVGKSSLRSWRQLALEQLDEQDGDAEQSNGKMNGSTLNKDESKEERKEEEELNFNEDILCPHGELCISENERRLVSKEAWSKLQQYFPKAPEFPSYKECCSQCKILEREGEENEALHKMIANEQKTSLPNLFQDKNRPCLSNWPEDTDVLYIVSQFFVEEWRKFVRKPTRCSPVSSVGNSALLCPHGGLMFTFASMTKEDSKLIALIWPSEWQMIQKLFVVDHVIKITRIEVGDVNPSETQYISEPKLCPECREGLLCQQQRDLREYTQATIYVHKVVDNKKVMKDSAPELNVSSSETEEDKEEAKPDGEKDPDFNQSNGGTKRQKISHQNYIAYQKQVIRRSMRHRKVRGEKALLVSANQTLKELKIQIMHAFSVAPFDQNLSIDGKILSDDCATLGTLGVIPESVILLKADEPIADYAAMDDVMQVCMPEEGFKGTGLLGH
Outline: as §1

[5] = molecular target: T4, USP5 (UniProt P45974)
T4 sequence (whole entry): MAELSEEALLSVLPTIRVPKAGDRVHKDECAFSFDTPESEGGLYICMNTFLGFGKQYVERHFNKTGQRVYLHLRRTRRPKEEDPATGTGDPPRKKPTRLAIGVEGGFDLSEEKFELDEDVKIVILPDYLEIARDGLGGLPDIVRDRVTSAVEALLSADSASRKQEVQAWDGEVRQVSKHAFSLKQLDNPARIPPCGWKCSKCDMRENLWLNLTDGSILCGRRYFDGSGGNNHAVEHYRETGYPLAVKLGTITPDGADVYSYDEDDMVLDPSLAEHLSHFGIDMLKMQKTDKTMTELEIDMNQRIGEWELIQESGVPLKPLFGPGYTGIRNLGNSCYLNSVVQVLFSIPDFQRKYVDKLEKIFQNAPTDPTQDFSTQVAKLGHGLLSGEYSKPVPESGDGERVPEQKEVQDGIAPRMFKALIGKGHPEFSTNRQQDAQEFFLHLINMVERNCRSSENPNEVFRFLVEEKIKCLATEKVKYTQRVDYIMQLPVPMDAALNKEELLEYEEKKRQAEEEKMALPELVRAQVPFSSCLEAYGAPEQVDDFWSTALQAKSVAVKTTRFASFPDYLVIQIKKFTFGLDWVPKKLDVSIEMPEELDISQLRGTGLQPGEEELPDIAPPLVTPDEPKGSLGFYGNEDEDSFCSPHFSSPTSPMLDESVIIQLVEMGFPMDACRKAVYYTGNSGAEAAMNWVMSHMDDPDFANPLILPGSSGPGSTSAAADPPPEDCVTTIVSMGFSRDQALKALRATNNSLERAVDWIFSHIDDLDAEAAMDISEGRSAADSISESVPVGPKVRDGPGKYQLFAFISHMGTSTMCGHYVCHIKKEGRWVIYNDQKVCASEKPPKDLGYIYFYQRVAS
Outline: as §1

[6] = molecular target: USP54 (UniProt Q70EL1)
Outline: as §1

[7] = molecular target: USP7 (UniProt Q93009)
Outline: as §1

[8] = molecular target: T5, USP8 (UniProt P40818)
T5 sequence (whole entry): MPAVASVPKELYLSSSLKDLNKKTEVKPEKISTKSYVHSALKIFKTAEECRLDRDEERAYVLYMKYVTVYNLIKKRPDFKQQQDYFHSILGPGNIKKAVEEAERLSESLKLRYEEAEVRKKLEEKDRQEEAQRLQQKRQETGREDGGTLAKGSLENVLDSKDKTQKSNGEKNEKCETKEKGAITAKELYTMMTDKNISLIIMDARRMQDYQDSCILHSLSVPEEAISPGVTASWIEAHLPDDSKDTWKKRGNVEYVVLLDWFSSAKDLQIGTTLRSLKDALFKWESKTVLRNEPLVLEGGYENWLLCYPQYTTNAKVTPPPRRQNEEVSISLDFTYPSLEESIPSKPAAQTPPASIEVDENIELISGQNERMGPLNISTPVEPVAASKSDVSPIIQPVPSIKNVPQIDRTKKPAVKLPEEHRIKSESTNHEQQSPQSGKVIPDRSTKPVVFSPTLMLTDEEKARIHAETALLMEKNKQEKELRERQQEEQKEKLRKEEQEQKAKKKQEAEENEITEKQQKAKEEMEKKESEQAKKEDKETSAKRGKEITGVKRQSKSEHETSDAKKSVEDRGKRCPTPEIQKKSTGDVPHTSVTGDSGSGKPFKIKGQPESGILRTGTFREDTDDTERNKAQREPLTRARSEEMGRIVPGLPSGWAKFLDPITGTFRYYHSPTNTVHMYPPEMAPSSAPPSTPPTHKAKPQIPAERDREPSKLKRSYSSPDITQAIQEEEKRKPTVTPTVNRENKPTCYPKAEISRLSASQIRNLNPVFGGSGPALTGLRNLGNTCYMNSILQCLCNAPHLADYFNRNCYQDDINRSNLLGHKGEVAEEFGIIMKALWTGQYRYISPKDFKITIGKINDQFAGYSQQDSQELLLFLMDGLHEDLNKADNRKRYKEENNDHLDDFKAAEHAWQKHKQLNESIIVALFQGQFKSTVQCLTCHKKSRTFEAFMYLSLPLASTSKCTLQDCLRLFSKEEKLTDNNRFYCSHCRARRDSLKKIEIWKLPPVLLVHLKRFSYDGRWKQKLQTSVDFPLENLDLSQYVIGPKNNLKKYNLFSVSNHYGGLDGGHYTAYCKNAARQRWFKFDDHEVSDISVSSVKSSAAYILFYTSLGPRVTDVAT
Outline: as §1

[9] = molecular target: USP9X (UniProt Q93008)
Outline: as §1

[10] = molecular target: UniProt O00487
Outline: as §1

Measured: log2 ratio of Biotin-Ahx-Ub-VS probe labelling

Sequence of USP7 (Q93009 whole entry, looked up): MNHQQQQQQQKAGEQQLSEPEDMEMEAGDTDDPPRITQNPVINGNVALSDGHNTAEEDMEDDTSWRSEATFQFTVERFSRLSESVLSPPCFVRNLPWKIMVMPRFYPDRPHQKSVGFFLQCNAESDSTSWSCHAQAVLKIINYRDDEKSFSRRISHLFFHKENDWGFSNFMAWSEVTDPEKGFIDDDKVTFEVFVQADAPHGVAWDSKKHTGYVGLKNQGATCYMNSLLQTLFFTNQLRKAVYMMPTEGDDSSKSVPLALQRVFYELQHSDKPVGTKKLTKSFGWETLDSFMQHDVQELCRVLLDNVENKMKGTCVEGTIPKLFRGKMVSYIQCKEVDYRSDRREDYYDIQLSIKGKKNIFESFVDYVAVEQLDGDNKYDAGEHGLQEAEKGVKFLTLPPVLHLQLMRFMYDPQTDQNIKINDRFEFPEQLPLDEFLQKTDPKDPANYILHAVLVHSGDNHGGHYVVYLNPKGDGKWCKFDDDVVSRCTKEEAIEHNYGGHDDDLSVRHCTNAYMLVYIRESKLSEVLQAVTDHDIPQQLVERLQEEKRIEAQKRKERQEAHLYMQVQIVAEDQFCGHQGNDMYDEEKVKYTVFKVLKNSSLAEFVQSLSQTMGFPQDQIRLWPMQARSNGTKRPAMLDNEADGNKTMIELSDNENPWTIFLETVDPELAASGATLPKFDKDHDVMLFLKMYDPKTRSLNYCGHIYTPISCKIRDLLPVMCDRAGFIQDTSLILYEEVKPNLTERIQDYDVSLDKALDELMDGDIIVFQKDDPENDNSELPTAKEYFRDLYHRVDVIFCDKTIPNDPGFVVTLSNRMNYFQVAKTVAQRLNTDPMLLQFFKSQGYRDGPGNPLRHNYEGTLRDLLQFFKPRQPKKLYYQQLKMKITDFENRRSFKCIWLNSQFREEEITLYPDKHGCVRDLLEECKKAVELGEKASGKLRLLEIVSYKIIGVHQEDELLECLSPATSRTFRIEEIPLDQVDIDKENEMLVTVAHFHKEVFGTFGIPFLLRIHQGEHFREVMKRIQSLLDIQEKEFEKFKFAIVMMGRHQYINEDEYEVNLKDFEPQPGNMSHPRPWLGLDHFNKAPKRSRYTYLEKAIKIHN
Sequence of USP9X (Q93008 whole entry): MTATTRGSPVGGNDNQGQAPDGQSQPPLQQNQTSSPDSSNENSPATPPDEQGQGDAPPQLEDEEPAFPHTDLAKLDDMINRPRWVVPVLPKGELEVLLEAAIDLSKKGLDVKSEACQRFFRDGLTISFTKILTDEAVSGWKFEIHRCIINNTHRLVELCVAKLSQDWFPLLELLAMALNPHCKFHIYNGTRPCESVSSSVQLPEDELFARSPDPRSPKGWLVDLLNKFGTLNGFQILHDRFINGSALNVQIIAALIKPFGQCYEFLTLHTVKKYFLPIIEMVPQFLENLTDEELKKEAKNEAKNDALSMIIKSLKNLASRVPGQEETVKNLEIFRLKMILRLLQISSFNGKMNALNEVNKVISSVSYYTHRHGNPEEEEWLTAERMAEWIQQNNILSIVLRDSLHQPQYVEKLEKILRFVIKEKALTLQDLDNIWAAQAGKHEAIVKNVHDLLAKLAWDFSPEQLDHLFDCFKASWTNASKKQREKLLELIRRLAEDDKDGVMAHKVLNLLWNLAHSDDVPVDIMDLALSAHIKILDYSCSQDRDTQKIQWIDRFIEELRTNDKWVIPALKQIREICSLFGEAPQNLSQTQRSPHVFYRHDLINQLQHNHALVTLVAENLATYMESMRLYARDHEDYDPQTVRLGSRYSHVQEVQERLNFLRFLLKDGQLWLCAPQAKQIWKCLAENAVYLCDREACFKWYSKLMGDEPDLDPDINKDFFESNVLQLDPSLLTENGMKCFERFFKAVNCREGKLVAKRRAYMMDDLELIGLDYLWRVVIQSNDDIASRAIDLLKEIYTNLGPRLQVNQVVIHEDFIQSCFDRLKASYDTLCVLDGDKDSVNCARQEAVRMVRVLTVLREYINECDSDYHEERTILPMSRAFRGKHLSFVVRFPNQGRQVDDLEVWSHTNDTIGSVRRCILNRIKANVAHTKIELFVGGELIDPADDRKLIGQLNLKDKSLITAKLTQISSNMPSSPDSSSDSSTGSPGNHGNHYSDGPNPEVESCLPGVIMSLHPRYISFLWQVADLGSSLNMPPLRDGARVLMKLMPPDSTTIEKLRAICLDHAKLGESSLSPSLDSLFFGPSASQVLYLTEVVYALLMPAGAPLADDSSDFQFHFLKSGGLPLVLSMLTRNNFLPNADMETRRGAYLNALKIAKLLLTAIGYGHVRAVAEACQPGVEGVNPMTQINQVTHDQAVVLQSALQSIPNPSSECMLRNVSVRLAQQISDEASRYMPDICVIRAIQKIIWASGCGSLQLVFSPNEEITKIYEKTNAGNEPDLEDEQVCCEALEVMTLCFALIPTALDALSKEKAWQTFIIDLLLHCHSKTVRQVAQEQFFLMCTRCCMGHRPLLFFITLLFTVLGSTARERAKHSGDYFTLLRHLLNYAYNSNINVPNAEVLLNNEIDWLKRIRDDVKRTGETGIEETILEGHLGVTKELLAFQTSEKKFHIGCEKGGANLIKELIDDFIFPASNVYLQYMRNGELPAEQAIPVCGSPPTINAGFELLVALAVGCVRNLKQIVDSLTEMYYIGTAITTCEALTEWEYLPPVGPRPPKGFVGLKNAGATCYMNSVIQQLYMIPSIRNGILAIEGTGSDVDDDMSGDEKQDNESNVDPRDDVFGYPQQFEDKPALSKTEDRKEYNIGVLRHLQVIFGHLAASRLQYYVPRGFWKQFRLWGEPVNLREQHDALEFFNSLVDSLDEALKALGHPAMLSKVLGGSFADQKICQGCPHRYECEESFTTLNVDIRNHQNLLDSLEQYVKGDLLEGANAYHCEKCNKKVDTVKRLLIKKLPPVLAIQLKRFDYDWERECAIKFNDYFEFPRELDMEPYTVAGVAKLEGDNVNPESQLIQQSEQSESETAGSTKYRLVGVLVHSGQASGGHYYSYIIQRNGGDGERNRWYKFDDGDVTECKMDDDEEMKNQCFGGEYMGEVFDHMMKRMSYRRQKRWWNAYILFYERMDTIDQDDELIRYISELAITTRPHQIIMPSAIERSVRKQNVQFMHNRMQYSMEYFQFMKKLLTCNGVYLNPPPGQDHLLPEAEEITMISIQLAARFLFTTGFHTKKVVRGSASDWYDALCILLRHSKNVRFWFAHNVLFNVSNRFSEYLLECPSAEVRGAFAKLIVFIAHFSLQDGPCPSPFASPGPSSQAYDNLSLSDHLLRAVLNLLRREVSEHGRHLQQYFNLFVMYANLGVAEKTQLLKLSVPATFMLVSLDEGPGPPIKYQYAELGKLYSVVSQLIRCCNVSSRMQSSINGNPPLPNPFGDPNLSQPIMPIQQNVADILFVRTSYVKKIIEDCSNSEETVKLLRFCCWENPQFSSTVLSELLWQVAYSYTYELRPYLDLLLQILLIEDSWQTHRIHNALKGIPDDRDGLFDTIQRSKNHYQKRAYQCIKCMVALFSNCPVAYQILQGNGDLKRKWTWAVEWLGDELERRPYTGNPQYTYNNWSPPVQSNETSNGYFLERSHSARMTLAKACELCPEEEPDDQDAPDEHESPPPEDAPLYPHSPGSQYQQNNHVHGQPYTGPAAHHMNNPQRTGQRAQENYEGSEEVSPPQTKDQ
Sequence of UniProt O00487 (O00487 whole entry): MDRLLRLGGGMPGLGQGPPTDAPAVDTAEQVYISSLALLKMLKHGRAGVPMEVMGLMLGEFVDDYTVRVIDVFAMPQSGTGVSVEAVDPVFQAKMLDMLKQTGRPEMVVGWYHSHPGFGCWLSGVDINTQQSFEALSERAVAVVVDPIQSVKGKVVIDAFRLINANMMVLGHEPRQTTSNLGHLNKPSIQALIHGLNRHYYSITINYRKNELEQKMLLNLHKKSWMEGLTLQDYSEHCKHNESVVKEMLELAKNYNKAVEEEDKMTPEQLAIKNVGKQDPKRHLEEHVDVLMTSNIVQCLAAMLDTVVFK
Sequence of USP46 (P62068 whole entry): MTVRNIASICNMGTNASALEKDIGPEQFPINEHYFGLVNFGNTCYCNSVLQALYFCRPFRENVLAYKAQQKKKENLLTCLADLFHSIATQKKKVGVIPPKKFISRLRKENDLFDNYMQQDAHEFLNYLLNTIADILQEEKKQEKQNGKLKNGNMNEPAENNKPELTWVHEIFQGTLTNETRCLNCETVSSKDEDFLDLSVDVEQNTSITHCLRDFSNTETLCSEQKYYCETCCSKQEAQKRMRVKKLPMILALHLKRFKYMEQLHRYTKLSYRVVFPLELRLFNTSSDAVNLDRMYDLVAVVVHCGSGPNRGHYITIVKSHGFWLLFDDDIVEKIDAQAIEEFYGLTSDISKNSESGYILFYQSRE

O=C(CCl)N1CCC(C(=O)N2CCCCCC2)CC1
inactive: [1] 0.671 | [2] -0.142 | [3] -0.239 | [4] -0.0351 | [5] 0.0959 | [6] 0.452 | [7] -0.714 | [8] -0.0368 | [9] -0.297 | [10] -0.112
